Here are results for 16 molecules from PubChem BioAssay (NCI).

Among the test systems are T-47D breast; BT-549 breast; MDA-MB-435 melanoma; SW-620 colon; MCF7 breast; HCT-116 colon; HCC-2998 colon; KM12 colon.
Assay in all cases: NCI-60 one-dose screen, 48 h (100 = growth as untreated, 0 = no growth, -100 = all killed)
Common to all, as to conditions: 10 µM unless noted

SMILES strings stand for the structures. Compounds without any hit were thinned out: in the full panel of roughly 83,000, 20% have a hit.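 Growth was measured after 48 h exposure to one concentration of compound in 96-well plates. Values under 10 count as active.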 A number with no mark means an inactive call. Calls of active or inactive are those of the source.

Turning to `CN(C)S(=O)(=O)c1cccc(-c2nc3sc4c(c3c(=O)[nH]2)CCCC4)c1`, the growth in the experiment with T-47D breast was -22.1% (active); in the experiment with BT-549 breast it was 31.9%; in the experiment with MDA-MB-435 melanoma it was 43.9%; in the experiment with SW-620 colon, 13.7%; in the experiment with MCF7 breast, 53.4%; in the experiment with HCT-116 colon it was -41.3% (active). Further, the growth in the experiment on HCC-2998 colon was -50.5% (active); in the experiment with KM12 colon it was 43.9%.
`c1ccc(-c2c(-c3ccccc3)[n+](Cc3ccc4ccccc4c3)c(-c3ccc(-c4nc5ccccc5s4)cc3)n2Cc2ccc3ccccc3c2)cc1`: the growth in the experiment with T-47D breast was -78.2% (active); with BT-549 breast it was -87.5% (active); in the experiment with MDA-MB-435 melanoma it was -76.9% (active); in the experiment on SW-620 colon, -78.3% (active); in the experiment with MCF7 breast, -65.5% (active); in the experiment on HCT-116 colon it was -83.5% (active). Besides, the growth with HCC-2998 colon is -93.8% (active); in the experiment with KM12 colon, -88.1% (active).
For the molecule `O=Nc1c(O)c(Cl)cc2ccccc12`, the growth with T-47D breast was -4.57% (active); with BT-549 breast, 83.7%; with MDA-MB-435 melanoma, 91.8%; in the experiment with SW-620 colon it was 46.2%; in the experiment on MCF7 breast, 49.6%; in the experiment on HCT-116 colon, 31.5%. Moreover, the results for the growth in the experiment on HCC-2998 colon and in the experiment on KM12 colon were 115% and 79.5%, respectively.
As to `c1ccc(Cn2cc(-c3nc4ccccc4s3)c3cccnc32)cc1`, the growth with T-47D breast is 94%; in the experiment on BT-549 breast, 106%; with MDA-MB-435 melanoma it was 104%; with SW-620 colon, 105%; with MCF7 breast, 75.4%; with HCT-116 colon, 100%. In addition, the growth is 107% in the experiment on HCC-2998 colon and 92.6% in the experiment on KM12 colon.
For `O=C1c2cc3c(cc2-c2c1c1ccc(F)cc1c(=O)n2C[C@H](O)[C@H](O)[C@H](O)CO)OCO3`, the growth in the experiment on T-47D breast is -14.8% (active); in the experiment on BT-549 breast it was -11.3% (active); in the experiment with MDA-MB-435 melanoma it was -75.6% (active); with SW-620 colon, 1.12% (active); in the experiment with MCF7 breast, 0.35% (active); in the experiment with HCT-116 colon, 9.02% (active). The growth with HCC-2998 colon was -50.2% (active); with KM12 colon it was 3.9% (active).
On to `CN(C)c1ccc(N=Nc2ccc(Br)cn2)c(O)c1`, for which the growth with T-47D breast was 30.2%; in the experiment on BT-549 breast it was 38.2%; in the experiment with MDA-MB-435 melanoma, 33%; with SW-620 colon, 26.1%; with MCF7 breast, 10.4%; in the experiment on HCT-116 colon, 25.5%. The growth is 34.3% with HCC-2998 colon and 26.7% in the experiment with KM12 colon.
On to `Cc1cc(N2CCCC2)nc(NC2CCCC(Nc3ccnc4cc(Cl)ccc34)C2)n1` (stereo not drawn), for which the growth in the experiment on T-47D breast is -35.1% (active); in the experiment on BT-549 breast, -57.9% (active); in the experiment on MDA-MB-435 melanoma it was -92.6% (active); with SW-620 colon, -58.3% (active); in the experiment with MCF7 breast, -13.2% (active); in the experiment with HCT-116 colon, -87.1% (active). Also, the growth with HCC-2998 colon was -40.4% (active); in the experiment on KM12 colon it was -62.4% (active).
In the case of `Cn1c(O)c(N=NC(=O)c2cc(-c3ccccc3)on2)c2ccccc21`, the growth is 101% in the experiment on T-47D breast; 103% in the experiment with BT-549 breast; 95.3% in the experiment on MDA-MB-435 melanoma; 105% in the experiment on SW-620 colon; 77.5% in the experiment on MCF7 breast; 98.9% in the experiment with HCT-116 colon. For the same molecule, the growth in the experiment on HCC-2998 colon was 102%; in the experiment on KM12 colon, 101%.
Take `Cc1nc(/N=C(\N)NC(=O)Nc2cccc([N+](=O)[O-])c2)sc1C`: the growth is 80.8% with T-47D breast; 65.8% with BT-549 breast; 8.17% (active) in the experiment on MDA-MB-435 melanoma; 40.1% with SW-620 colon; 31.1% with MCF7 breast; 71.1% in the experiment with HCT-116 colon. In addition, the growth is 84.1% with HCC-2998 colon and 72.1% in the experiment with KM12 colon.
On to `COc1cc(/C=C/c2cc(/C=C/c3ccc(O)c(OC)c3)n(-c3c(Cl)cccc3Cl)c(=O)n2)ccc1O`, for which the growth with T-47D breast is 24.1%; in the experiment on BT-549 breast, 15.2%; with MDA-MB-435 melanoma it was 4.57% (active); in the experiment with SW-620 colon, 10.4%; in the experiment on MCF7 breast, 13.7%; in the experiment on HCT-116 colon, 4.63% (active). For the same molecule, the growth with HCC-2998 colon is 41.8%; with KM12 colon, 12.1%.
Turning to `COc1ccc(/C=C\c2cc(OC)c(OC)c(OC)c2)cc1OCC(=O)Nc1ccc2nc(C)sc2c1`, the growth in the experiment on T-47D breast is 6.4% (active); in the experiment with BT-549 breast, 38%; in the experiment with MDA-MB-435 melanoma, -3.48% (active); in the experiment on SW-620 colon, 38%; in the experiment on MCF7 breast, 20.6%; in the experiment with HCT-116 colon, 23.4%. Also, the growth in the experiment with HCC-2998 colon was 86.1%; with KM12 colon, 19%.
For the molecule `O=C1/C(=C/c2cn(-c3ccccc3)nc2-c2ccccc2)SC(=S)N1CCc1ccccc1`, the growth in the experiment with T-47D breast was 96.5%; in the experiment with BT-549 breast it was 109%; with MDA-MB-435 melanoma it was 97.6%; with SW-620 colon, 100%; with MCF7 breast it was 95.3%; in the experiment on HCT-116 colon, 102%. The figures for the growth with HCC-2998 colon and in the experiment with KM12 colon were 107% and 100%, respectively.
On to `CCOc1cc2c(cc1OCC)C(c1cc(OC)c(O)cc1Cl)NCC2` (stereo not drawn), for which the growth is 85.4% with T-47D breast; 102% in the experiment with BT-549 breast; 77.5% with MDA-MB-435 melanoma; 99.3% with SW-620 colon; 93.5% with MCF7 breast; 76.3% in the experiment with HCT-116 colon. Further, the results for the growth in the experiment with HCC-2998 colon and in the experiment on KM12 colon were 63.2% and 88.9%, respectively.
Regarding `O=C(Cc1ccc(/C=C/C(=O)c2ncc[nH]2)cc1)Nc1ccc(F)cc1`, the growth with T-47D breast was 19.3%; in the experiment on BT-549 breast, 22.4%; with MDA-MB-435 melanoma it was 32.6%; in the experiment with SW-620 colon, 4.06% (active); in the experiment on MCF7 breast, 11.3%; in the experiment on HCT-116 colon, 26.8%. The growth in the experiment on HCC-2998 colon is 79.7%; in the experiment on KM12 colon, 8.05% (active).
With `COc1ccc(Nc2cc(C)nc(N3CCN(c4ccnc5cc(Cl)ccc45)CC3)n2)cc1`, the growth is 7.42% (active) in the experiment on T-47D breast; 51.2% in the experiment with BT-549 breast; 2.27% (active) in the experiment with MDA-MB-435 melanoma; 25.4% in the experiment with SW-620 colon; 9.32% (active) in the experiment on MCF7 breast; 0.65% (active) in the experiment with HCT-116 colon. Further, the results for the growth in the experiment with HCC-2998 colon and in the experiment on KM12 colon were 41.2% and 23.1%, respectively.
With `Oc1ccccc1-c1nnc(CNc2ccc(Cl)cc2)o1`, the growth is 30.9% in the experiment on T-47D breast; 41.1% with BT-549 breast; 33.8% in the experiment with MDA-MB-435 melanoma; 29.4% in the experiment on SW-620 colon; 14.2% in the experiment with MCF7 breast; 42% in the experiment with HCT-116 colon. For the same molecule, the growth was 37.5% in the experiment with HCC-2998 colon and 18.9% with KM12 colon.
